From PubChem BioAssay AID1159580 (chemical genetic matrix, 2015)
Where “and” joins values, the source holds several entries; their conditions need not be identical. Identical values can stand only once. Screen size: about 5,500 compounds; about 2,000 (36%) were called active. Inconclusive results (about 18%) are left out. No stated cut-off is given here; in the data, active means normalized growth mostly below about 0.91 (no sharp cut-off); inconclusive means no clear call, values can overlap the other calls; inactive means mostly above about 0.92. The list shows a part of the results.

Test: chemical genetic growth profiling, strain panel (AID 1159580);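 further: tested at 20 µM; growth read once vehicle control cultures reached saturation at 30 °C; 1 = growth at the plate median or of vehicle wells; lower values mean less growth of the strain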
Details: S. cerevisiae deletion strains, growth OD

Measured: normalized growth

COc1cc(OC)c2c(OC)c(-c3ccc4c(c3)OCO4)c(=O)oc2c1
active: locus YDR137W, strain rgp1, active compounds read low 0.777 | locus YDR392W, strain spt3, active compounds read low 0.477
inactive: locus YAL013W, strain DEP1, active compounds read low 0.982 | locus YAL021C, strain ccr4, active compounds read low 0.968 | locus YAL026C, strain drs2, active compounds read low 0.957 | locus YAL030W, strain snc1, active compounds read low 0.975 | locus YBL061C, strain skt5, active compounds read low 0.955 | locus YBR009C, strain hhf1, active compounds read low 0.934 | locus YBR021W, strain FUR4, active compounds read low 0.975 | locus YBR023C, strain chs3, active compounds read low 0.943 | locus YBR171W, strain sec66, active compounds read low 1 | locus YBR229C, strain ROT2, active compounds read low 0.987 | locus YBR231C, strain swc5, active compounds read low 0.954 | locus YBR279W, strain paf1, active compounds read low 0.969 | locus YCL011C, strain gbp2, active compounds read low 0.966 | locus YCL016C, strain dcc1, active compounds read low 0.969 | locus YCL029C, strain bik1, active compounds read low 0.995 | locus YCL061C, strain MRC1, active compounds read low 0.985 | locus YCL069W, strain vba3, active compounds read low 1.01 | locus YCR088W, strain abp1, active compounds read low 0.988 | locus YDL005C, strain med2, active compounds read low 0.983 | locus YDL035C, strain GPR1, active compounds read low 0.987 | locus YDL040C, strain nat1, active compounds read low 0.971 | locus YDL074C, strain BRE1, active compounds read low 0.93 | locus YDL101C, strain DUN1, active compounds read low 0.982 | locus YDL134C, strain PPH21, active compounds read low 0.986 | locus YDL185W, strain tfp1, active compounds read low 0.996 | locus YDL192W, strain arf1, active compounds read low 0.979 | locus YDR001C, strain nth1, active compounds read low 0.98 | locus YDR069C, strain doa4, active compounds read low 0.982 | locus YDR101C, strain arx1, active compounds read low 0.975 | locus YDR150W, strain NUM1, active compounds read low 1.01 | locus YDR159W, strain sac3, active compounds read low 0.951 | locus YDR162C, strain NBP2, active compounds read low 0.973 | locus YDR195W, strain ref2 1.05 | locus YDR297W, strain sur2, active compounds read low 0.974 | locus YDR318W, strain mcm21, active compounds read low 0.976 | locus YDR334W, strain swr1, active compounds read low 0.983 | locus YDR335W, strain msn5, active compounds read low 1.01 | locus YDR388W, active compounds read low 0.972 | locus YDR502C, strain sam2, active compounds read low 0.956 | locus YEL003W, strain gim4, active compounds read low 0.971 | locus YEL037C, strain rad23, active compounds read low 0.986 | locus YEL061C, strain CIN8 (second series), active compounds read low 1 | locus YEL061C, strain CIN8, active compounds read low 0.996 | locus YER015W, strain faa2, active compounds read low 0.96 | locus YER016W, strain bim1, active compounds read low 0.974 | locus YER110C, active compounds read low 0.972 | locus YER111C, strain swi4, active compounds read low 1.02 | locus YER155C, strain BEM2 (second series), active compounds read low 0.897 | locus YER155C, strain BEM2, active compounds read low 0.988 | locus YER167W, strain BCK2, active compounds read low 0.99 | locus YFR010W, strain ubp6, active compounds read low 1.01 | locus YGL078C, strain dbp3, active compounds read low 0.99 | locus YGL086W, strain mad1, active compounds read low 0.976 | locus YGL167C, strain pmr1, active compounds read low 0.963 | locus YGL173C, strain kem1, active compounds read low 0.98 | locus YGL227W, strain vid30, active compounds read low 1 | locus YGL240W, strain doc1, active compounds read low 0.941 | locus YGL248W, strain PDE1, active compounds read low 0.985 | locus YGL253W, strain hxk2, active compounds read low 0.936 | locus YGR078C, strain PAC10, active compounds read low 0.962 | locus YGR135W, strain pre9, active compounds read low 0.931 | locus YGR229C, strain SMI1, active compounds read low 0.921 | locus YGR252W, strain gcn5, active compounds read low 0.903 | locus YHR013C, strain ard1, active compounds read low 0.962 | locus YHR027C, strain rpn1, active compounds read low 0.999 | locus YHR030C, strain SLT2, active compounds read low 0.993 and 0.954 | locus YHR079C, strain IRE1 (second series), active compounds read low 0.976 | locus YHR079C, strain IRE1, active compounds read low 0.948 | locus YHR094C, strain hxt1, active compounds read low 0.994 | locus YHR129C, strain ARP1, active compounds read low 0.989 | locus YHR142W, strain chs7, active compounds read low 0.882 | locus YHR200W, strain rpn10, active compounds read low 0.981 | locus YIL066C, strain RNR3, active compounds read low 0.982 | locus YIL073C, strain SPO22, active compounds read low 0.978 | locus YIL125W, strain kgd1, active compounds read low 0.997 | locus YIR030C, strain dcg1, active compounds read low 0.975 | locus YJL092W, strain hpr5, active compounds read low 0.994 | locus YJL095W, strain BCK1 (second series), active compounds read low 0.97 | locus YJL095W, strain BCK1, active compounds read low 0.915 and 0.957 | locus YJL115W, strain asf1, active compounds read low 1 | locus YJL129C, strain trk1, active compounds read low 0.97 | locus YJL134W, strain LCB3, active compounds read low 0.991 | locus YJL154C, strain vps35, active compounds read low 0.993 | locus YJL164C, strain tpk1, active compounds read low 0.946 | locus YJL166W, strain qcr8, active compounds read low 0.931 | locus YJL168C, strain set2, active compounds read low 0.976 | locus YJL187C, strain SWE1 (second series), active compounds read low 0.977 | locus YJL187C, strain SWE1, active compounds read low 0.971 | locus YJR043C, strain POL32, active compounds read low 1.01 | locus YJR066W, strain TOR1, active compounds read low 0.95
